# KB-3-1 cytotox: qHTS assay for MDR1-selective chemotherapeutics: Primary screen using the parental adenocarcinoma cell KB-3-1; 400,000 compounds, 1.4% hits; Potency, µM (series often up to 46.1 µM), most hits filed as cytotoxic; KB-3-1 viability, CellTiter-Glo ATP luminescence, 72 h; note: % is set by controls: 0 for no effect and ±100 for the full control effect; nearly all actives have a fitted effect of over 60% in size
#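 Cytotoxicity measured as CellTiter-Glo luminescence after 72 h at 37 C. Compound titrations were pinned onto drug-naive KB-3-1 parental adenocarcinoma cells grown in DMEM with 10% FBS, and normalized data fitted to concentration-response curves.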
# HT1080-NT tox: qHTS for induction of synthetic lethality in tumor cells producing 2HG: qHTS for the HT-1080-NT fibrosarcoma cell line; HT-1080-NT fibrosarcoma viability, CellTiter-Glo ATP luminescence, 48 h; Potency, µM (doses to about 46.1 µM), inactives show at the highest dose activity, negative = less viability, hits mostly cytotoxic; 360,000 compounds, 1.6% hits; AID 686970, 2013;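 note: NT is the 2HG producing partner of a matched IDH1 knockdown line; 0% = DMSO-treated cells and -100% = media-only wells without cells; nearly all actives have a fitted effect of over 55% in size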
#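 Fibrosarcoma NT cells, 750 per well in 5% FBS RPMI, were exposed to compound for 48 hours. Viability: CellTiter-Glo luminescence.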
# KB-V1 MDR tox: qHTS assay for MDR1-selective chemotherapeutics: Primary screen using the drug-selected MDR subline cells KB-V1. KB-V1 MDR cells viability, CellTiter-Glo, 72 h. Potency, µM (top dose mostly 46.1 µM), usual class: cytotoxic. 400,000 compounds, 3.4% hits; note: % is set by controls: 0 for no effect and ±100 for the full control effect; nearly all actives have a fitted effect of over 60% in size
#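 Drug-selected KB-V1 cells, grown in DMEM lacking phenol red with 10% FBS, receive compound titrations; after three days at 37 degrees C, surviving cell ATP is quantified by CellTiter-Glo luminescence and responses normalized and curve-fitted.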
# MCF10A rereplic: A quantitative high throughput screen for small molecules that induce DNA re-replication in MCF 10a normal breast cells; MCF 10A DNA re-replication, Hoechst nuclear intensity, 48 h; 350,000 compounds, 2.9% hits; AID 624296, 2012; Potency, µM (highest dose often 46.1 µM), without a hit: at the highest dose activity, positive = re-replication, hits mostly activators; note: % of control where 0% means no effect; nearly all actives have a fitted effect of over 50% in size
# SW480 rereplic: A quantitative high throughput screen for small molecules that induce DNA re-replication in SW480 colon adenocarcinoma cells; AID 624297, 2012; SW480 DNA re-replication, Hoechst DNA content imaging, 48 h; 340,000 compounds, 1.8% hits; Potency, µM (highest dose often 46.1 µM), without a hit: at the top dose re-replication activation, usual class: activators; note: % of control where 0% means no effect; nearly all actives have a fitted effect of over 55% in size
#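 DNA re-replication was detected as more nuclei of elevated Hoechst intensity after 48 hr exposure to compound (23 nL pinned per well of 250 cells).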
# HT1080 IDH1KD tx: qHTS for induction of synthetic lethality in tumor cells producing 2HG: qHTS for the HT-1080-IDH1KD cell line; HT-1080 IDH1 knockdown viability, ATP luminescence, 48 h; Potency, µM (highest dose often 46.1 µM), without a hit: at the highest dose activity, negative = toxicity, actives largely listed as cytotoxic; 360,000 compounds, 2% hits;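 note: 0% = DMSO wells and -100% = cell-free medium wells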
#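 Using the IDH1-knockdown HT-1080 line run in the same batch and compound series as the NT line, viability after 48 h at 37 °C was determined by CellTiter-Glo luminescence and expressed as % activity.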
# Numbers without * were called inactive; i = inactive; u = inconclusive; x = no result given; ! = not confirmed by another sample; [ ] = dose if it differs, or a comment. An excerpt weighted towards active compounds, which were near 7.9% of everything screened. Calls come from the whole dose curve; as a rule, active = well fitted curve in the direction sought with a large enough effect; inconclusive = small, poorly fitted or top-dose-only effect, or another doubt; inactive = no such curve, though single readings can be large; an effect the other way counts as inactive or inconclusive. Potency is the fitted concentration of half-maximal effect.
SMILES,KB-3-1 cytotox,HT1080-NT tox,KB-V1 MDR tox,MCF10A rereplic,SW480 rereplic,HT1080 IDH1KD tx
N#Cc1ccc(CN2CCN(CC(=O)NCCc3ccc(Cl)cc3Cl)CC2)cc1,i,u,18.4µM*,u,u,u
Cc1ccccc1/C=N/NC(=O)Cc1ccc(Cl)cc1,i,-16.5%,i,u,-9.1%,-12.6%
CCCn1c(C)cc(/C=C(\C#N)C(=O)OCC(=O)Nc2cccc(OC)c2)c1C,i,-17.1%,i,17.2%,u,-15.6%
O=C(NNC1=C(C(=O)C(F)(F)F)CCC1)c1cccc(Cl)c1,u,u,u,u,u,23.1µM*
OC1CC2CCC(C1)N2CCCN1c2ccccc2Sc2ccc(Cl)cc21 (configuration not stated),u,u,u,u,u,4.61µM*
O=C(NCCN1C(=O)S/C(=C\c2ccccc2Cl)C1=O)C1=COCCO1,u,-17.0%,u,7.31µM*,u,-21.2%
Cc1ccc(C)c(Cn2c(=O)n(-c3ccc(CC(=O)NCc4ccco4)cc3)c(=O)c3sccc32)c1,i,14.7%,i,2.6%,-0.5%,3.8%
O=C(Nc1cc(C(F)(F)F)ccc1Cl)c1ccc(NC(=O)C(F)(F)F)cc1,i,u,i,-2.6%,0.7%,-21.4%
CCCCN1C(=O)/C(=C2/Sc3ccccc3N2C)S/C1=N\c1ncn[nH]1,u,-0.6%,u,14.6%,14.6µM*,14.0%
Cc1ccc(N2CC(C(=O)Nc3ccc4c(c3)OCCO4)CC2=O)cc1 (configuration not stated),i,-6.5%,i,29.0%,-7.7%,u
Cc1ccc(NC(=O)Nc2ccccc2)cc1[N+](=O)[O-],i,23.2%,u,-0.6%,-5.2%,18.2%
COc1ccc2c(c1OC)CN1CCc3cc4c(cc3[C@@H]1[C@@H]2O)OCO4,i,-0.4%,i,13.8%,-5.1%,11.4%
CCCCOc1ccccc1C(=O)Nc1onc2c1CCCC2,i,x,i,x,x,x
Cc1ccc[n+](CC(=O)N2CCCc3ccccc32)c1,i,4.9%,u,-12.5%,4.5%,1.2%
COc1ccccc1CNC(=O)c1ccc(-c2ccccc2C(F)(F)F)o1,i,-21.3%,i,14.6µM*,0.6%,-16.7%
Cc1cccc(/C=C/c2onc(C)c2S(=O)(=O)N2CCC(C(=O)N3CCC(C)CC3)CC2)c1,16.4µM*!,24.0%,u,u,13.4%,9.2%
Cc1ccccc1OCC(O)Cn1c(=N)n(Cc2ccccc2)c2ccccc21 (configuration not stated),u,14.6µM*,u,0.2%,5.1%,16.4µM*
CCOCC(=O)NC1CCc2cc(OC)c(OC)c(OC)c2-c2ccc(SC)c(=O)cc21 (configuration not stated),0.0058µM*,0.0116µM*,u,u,0.0517µM*,u
COc1cc(CCC(=O)Nc2ccc(C)c(S(=O)(=O)N3CCCCCC3)c2)cc(OC)c1OC,6.51µM*,-3.9%,3.66µM*,12.6%,-2.0%,u
CC(C)(C)OC(=O)C(Cl)(C(=O)OC(C)(C)C)c1ccc2nnnn2n1,i,u,i,u,u,18.4µM*
COc1ccc(C2=NN(CCC(=O)NC3CCC(C)CC3)C(=O)CC2)cc1 (configuration not stated),i,11.2%,i,-8.3%,-3.0%,23.3%
CC(=O)Nc1sc(C)c(C)c1C(=O)OCC(=O)Nc1cccc(C)c1,u,7.2%,i,8.2µM*,u,11.7%
CCN(Cc1ccccc1)S(=O)(=O)c1cc(C(=O)OC)n(C)c1,i,3.4%,i,1.0%,-7.0%,-1.9%
Cc1ccc(-c2nnn(CC(=O)N(c3cnc4ccccc4c3)C(C(=O)NC3CCCC3)c3ccncc3)n2)o1 (configuration not stated),i,20.6%,i,u,u,-2.2%
CSc1nc(-c2ccc(Cl)cc2)c(C#N)c(=O)n1C,i,5.0%,i,0.2%,-0.4%,2.5%
SMILES,KB-3-1 cytotox,HT1080-NT tox,KB-V1 MDR tox,MCF10A rereplic,SW480 rereplic,HT1080 IDH1KD tx
CCC(C)(C)n1nnnc1C(C(C)C)N(Cc1cccnc1)Cc1ccco1 (configuration not stated),i,17.0%,i,10.6%,-37.5%,-7.2%
O=C(N/N=C/c1ccc(O)cc1)c1[nH]c2ccc(Br)cc2c1-c1ccccc1,7.31µM*,4.61µM*,i,u,7.31µM*,4.11µM*
CCCCCc1c(-c2ccc(Cl)cc2)ncn1CCc1ccccc1OC,u,u,11.6µM*,x,x,16.4µM*
CC1(C)C(O)=C(c2nc3ccccc3[nH]2)C(=N)N1c1ccccc1,u,u,u,u,9.2µM*,u
COc1ccc(N=Nc2c(C)[nH]c3ccccc23)cc1,i,u,i,u,13.2%,18.4µM*
COc1cccc(/C=C2\SC(=S)N(CCCC(=O)N3CCCCC3CCO)C2=O)c1 (configuration not stated),i,-8.1%,i,u,2.9%,-2.9%
O=[N+]([O-])c1cc(S(=O)(=O)NC2=NCCCCC2)ccc1Cl,i,0.2%,i,11.6%,-1.0%,2.2%
CCc1cccc(OCCOCCN2CCCC2)c1,i,3.8%,i,16.5%,14.4%,7.7%
COc1c(O[C@H]2O[C@@H](CO)[C@@H](O)[C@@H](O)[C@@H]2O)cc2c(c1OC)-c1ccc(SC)c(=O)cc1[C@H](NC(C)=O)CC2,x,x,x,-0.4%[20.6 µM],0.4%[20.6 µM],x
Cc1ccc2oc(C(Cl)(Cl)Cl)cc(=O)c2c1,i,10µM*,i,-8.3%,-1.4%,u
CCc1cc2c(NCC(=O)O)ncnc2s1,i,3.0%,i,-2.7%,-3.8%,8.3%
COC(=O)[C@@]12C[C@@H](CC(=O)NCC34CC5CC(CC(C5)C3)C4)C(=O)N(Cc3ccccc3)C1=CCC(C)(C)C2,u,u,23.1µM*,x,x,u
